# Measured values taken from ChEMBL document CHEMBL2218924, “A broad activity screen in support of a chemogenomic map for kinase signalling research and drug discovery” (Biochem J, 2013).
# What was measured:
# [1] = target: Tyrosine-protein kinase SYK (Homo sapiens) (UniProt P43405); settings: at 10 µM
# [2] = target: T1, Mitogen-activated protein kinase kinase kinase 7 (Homo sapiens) (UniProt O43318); settings: at 1 µM
# T1 sequence (whole entry): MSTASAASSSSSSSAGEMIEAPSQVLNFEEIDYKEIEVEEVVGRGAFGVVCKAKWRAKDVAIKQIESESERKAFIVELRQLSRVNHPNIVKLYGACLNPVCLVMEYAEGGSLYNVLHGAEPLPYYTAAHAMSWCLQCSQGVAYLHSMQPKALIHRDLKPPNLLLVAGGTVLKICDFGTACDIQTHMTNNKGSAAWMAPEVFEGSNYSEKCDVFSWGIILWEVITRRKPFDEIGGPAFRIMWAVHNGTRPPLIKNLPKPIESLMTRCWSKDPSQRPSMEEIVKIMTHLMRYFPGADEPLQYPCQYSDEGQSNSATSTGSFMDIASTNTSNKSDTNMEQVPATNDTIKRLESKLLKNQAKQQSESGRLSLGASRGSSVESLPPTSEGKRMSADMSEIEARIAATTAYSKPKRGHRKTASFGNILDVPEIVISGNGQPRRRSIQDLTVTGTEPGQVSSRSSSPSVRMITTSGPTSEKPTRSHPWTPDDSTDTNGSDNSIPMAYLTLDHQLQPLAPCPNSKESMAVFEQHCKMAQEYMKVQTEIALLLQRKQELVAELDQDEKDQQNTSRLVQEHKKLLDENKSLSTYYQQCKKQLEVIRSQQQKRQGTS
# [3] = target: T1, Mitogen-activated protein kinase kinase kinase 7 (Homo sapiens); settings: at 10 µM
# [4] = target: T2, Serine/threonine-protein kinase TAO1 (Homo sapiens) (UniProt Q7L7X3); settings: at 1 µM
# T2 sequence (whole entry): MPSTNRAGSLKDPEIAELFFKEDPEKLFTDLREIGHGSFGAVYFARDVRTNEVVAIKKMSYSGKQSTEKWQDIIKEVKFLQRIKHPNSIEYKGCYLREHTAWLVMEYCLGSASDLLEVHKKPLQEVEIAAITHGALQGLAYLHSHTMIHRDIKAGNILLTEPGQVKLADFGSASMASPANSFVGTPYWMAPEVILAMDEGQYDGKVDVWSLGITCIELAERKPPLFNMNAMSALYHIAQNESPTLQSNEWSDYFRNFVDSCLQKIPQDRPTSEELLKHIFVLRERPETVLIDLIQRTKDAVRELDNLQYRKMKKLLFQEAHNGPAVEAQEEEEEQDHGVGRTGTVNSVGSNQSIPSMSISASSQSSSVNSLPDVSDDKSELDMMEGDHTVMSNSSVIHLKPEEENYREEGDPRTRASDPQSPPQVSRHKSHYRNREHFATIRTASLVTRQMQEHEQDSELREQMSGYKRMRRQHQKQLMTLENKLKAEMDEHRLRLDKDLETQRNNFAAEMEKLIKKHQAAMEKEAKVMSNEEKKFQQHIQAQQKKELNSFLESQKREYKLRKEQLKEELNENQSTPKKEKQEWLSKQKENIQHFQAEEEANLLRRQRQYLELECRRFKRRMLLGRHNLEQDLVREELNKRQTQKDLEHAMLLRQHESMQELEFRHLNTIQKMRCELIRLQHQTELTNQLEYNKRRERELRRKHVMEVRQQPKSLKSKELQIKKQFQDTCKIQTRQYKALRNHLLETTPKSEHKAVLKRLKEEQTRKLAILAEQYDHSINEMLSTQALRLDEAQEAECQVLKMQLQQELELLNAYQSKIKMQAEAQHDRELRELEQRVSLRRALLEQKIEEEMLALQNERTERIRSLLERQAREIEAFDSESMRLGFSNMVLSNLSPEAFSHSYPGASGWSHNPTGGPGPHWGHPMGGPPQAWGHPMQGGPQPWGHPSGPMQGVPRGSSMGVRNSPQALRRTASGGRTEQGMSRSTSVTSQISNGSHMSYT
# [5] = target: T2, Serine/threonine-protein kinase TAO1 (Homo sapiens); settings: at 10 µM
# [6] = target: T3, Serine/threonine-protein kinase TAO2 (Homo sapiens) (UniProt Q9UL54); settings: at 1 µM
# T3 sequence (whole entry): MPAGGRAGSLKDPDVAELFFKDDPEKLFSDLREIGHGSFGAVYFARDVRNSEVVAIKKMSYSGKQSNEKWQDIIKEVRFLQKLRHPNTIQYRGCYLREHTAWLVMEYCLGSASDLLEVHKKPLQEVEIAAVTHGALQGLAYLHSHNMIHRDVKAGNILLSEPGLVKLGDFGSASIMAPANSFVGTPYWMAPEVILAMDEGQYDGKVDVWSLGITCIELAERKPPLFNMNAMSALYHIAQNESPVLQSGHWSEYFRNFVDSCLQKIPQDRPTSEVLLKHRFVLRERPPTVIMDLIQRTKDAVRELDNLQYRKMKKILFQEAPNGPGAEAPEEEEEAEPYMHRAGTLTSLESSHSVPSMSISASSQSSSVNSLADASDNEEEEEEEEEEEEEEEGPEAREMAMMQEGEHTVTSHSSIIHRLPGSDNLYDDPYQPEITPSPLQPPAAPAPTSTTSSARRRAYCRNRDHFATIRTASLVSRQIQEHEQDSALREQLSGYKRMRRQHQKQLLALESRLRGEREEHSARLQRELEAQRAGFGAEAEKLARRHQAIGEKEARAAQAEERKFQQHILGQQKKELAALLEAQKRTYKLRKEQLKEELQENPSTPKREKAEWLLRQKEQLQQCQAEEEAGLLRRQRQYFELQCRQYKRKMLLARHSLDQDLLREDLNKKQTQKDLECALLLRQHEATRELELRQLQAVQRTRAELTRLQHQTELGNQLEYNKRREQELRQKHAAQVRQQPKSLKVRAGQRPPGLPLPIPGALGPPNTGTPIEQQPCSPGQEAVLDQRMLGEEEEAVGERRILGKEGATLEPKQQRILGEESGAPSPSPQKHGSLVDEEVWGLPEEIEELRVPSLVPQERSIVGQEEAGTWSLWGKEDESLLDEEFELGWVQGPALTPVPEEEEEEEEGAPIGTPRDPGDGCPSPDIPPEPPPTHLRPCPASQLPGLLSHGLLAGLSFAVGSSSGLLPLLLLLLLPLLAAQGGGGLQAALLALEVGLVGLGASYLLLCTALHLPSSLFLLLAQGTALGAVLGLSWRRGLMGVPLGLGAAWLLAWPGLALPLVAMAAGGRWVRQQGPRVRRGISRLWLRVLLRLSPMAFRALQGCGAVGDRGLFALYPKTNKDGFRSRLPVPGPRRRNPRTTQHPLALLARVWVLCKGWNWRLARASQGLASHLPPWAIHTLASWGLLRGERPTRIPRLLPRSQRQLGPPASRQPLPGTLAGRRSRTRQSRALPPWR
# [7] = target: T3, Serine/threonine-protein kinase TAO2 (Homo sapiens); settings: at 10 µM
# [8] = target: T4, Serine/threonine-protein kinase TAO3 (Homo sapiens) (UniProt Q9H2K8); settings: at 1 µM
# T4 sequence (whole entry): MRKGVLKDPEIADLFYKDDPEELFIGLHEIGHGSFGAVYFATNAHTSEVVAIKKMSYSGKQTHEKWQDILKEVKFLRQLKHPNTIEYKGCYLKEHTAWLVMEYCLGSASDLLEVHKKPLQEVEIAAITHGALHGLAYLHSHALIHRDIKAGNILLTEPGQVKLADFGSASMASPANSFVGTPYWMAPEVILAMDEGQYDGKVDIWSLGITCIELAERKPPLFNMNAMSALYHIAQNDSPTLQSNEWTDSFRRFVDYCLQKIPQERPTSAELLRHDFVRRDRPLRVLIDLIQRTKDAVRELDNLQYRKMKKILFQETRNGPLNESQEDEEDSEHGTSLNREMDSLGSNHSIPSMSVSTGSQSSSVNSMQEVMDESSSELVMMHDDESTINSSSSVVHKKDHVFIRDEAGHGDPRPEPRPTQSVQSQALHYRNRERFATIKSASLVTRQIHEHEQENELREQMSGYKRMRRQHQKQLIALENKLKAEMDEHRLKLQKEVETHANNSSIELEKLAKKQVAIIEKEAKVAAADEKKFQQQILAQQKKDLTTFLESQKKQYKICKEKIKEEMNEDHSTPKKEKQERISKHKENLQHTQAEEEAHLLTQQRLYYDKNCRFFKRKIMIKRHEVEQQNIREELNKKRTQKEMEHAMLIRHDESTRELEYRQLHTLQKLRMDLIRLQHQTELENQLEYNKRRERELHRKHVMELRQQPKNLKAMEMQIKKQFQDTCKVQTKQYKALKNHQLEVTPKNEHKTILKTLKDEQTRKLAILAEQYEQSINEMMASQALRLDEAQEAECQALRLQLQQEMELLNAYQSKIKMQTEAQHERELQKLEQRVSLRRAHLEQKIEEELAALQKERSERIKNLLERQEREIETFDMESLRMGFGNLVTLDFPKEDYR
# [9] = target: T4, Serine/threonine-protein kinase TAO3 (Homo sapiens); settings: at 10 µM
# [10] = target: T5, Serine/threonine-protein kinase TBK1 (Homo sapiens) (UniProt Q9UHD2); settings: at 1 µM
# T5 sequence (whole entry): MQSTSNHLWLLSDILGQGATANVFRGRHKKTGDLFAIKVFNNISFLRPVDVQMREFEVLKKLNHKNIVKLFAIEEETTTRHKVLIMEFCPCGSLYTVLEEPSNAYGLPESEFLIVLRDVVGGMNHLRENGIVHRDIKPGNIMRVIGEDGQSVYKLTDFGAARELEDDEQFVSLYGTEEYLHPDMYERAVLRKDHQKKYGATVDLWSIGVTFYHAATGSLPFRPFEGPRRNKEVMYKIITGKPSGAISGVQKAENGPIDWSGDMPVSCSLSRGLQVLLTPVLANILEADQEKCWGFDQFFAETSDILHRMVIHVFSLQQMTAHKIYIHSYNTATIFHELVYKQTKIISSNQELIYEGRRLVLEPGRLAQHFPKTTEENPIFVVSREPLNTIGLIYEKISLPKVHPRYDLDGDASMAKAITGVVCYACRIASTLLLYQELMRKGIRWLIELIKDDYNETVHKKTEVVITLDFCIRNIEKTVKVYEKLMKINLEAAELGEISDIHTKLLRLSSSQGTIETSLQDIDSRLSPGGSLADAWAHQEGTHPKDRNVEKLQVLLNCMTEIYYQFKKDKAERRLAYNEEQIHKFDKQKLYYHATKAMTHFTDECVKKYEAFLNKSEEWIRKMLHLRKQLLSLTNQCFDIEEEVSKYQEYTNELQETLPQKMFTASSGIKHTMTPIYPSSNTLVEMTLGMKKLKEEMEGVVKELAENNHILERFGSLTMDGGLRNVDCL
smiles,measurement,setting,value
Cc1nc(-c2ccccc2)c(-c2ccncc2)o1,residual activity,[1],116%
same,residual activity,[2],103%
same,residual activity,[3],97%
same,residual activity,[4],103%
same,residual activity,[5],79%
same,residual activity,[6],120%
same,residual activity,[7],108%
same,residual activity,[8],107%
same,residual activity,[9],101%
same,residual activity,[10],102%
